Some test systems named below: HCT-15 colon; HT29 colon; SNB-75 CNS; SNB-19 CNS; U251 CNS; PC-3 prostate; SK-MEL-5 melanoma; UACC-62 melanoma; LOX IMVI melanoma; SK-MEL-28 melanoma; SK-MEL-2 melanoma; EKVX NSCLC; UO-31 renal; TK-10 renal; ACHN renal; CAKI-1 renal; A498 renal; CCRF-CEM leukemia; MOLT-4 leukemia; SN12C renal.
Common to all, as to experiment: NCI-60 one-dose screen, 48 h (100 = growth as untreated, 0 = no growth, -100 = all killed)
Holding throughout (conditions): 10 µM unless noted

This is part of a sample that, as a whole, favours compounds with a hit. Of some 83,000 tested, about 20% had one in any assay.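 96-well plates, one dose, 48 hours. Percent growth reported; active if below 10.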 Values without a mark were called inactive. Active and inactive are the calls of the source.

In the case of `CCCCCCCC/C=C\CCCCCCCC(=O)Oc1cccc2cccnc12`, the growth with HCT-15 colon is 81.8%; with HT29 colon, 137%; in the test on SNB-75 CNS it was 149%; in the test on SNB-19 CNS it was 103%; in the test with U251 CNS, 91%; in the test with PC-3 prostate, 114%. Also, the growth is 102% in the test on SK-MEL-5 melanoma; 99.8% in the test with UACC-62 melanoma; 79.8% with LOX IMVI melanoma; 176% in the test on SK-MEL-28 melanoma; 140% with SK-MEL-2 melanoma; 95.1% in the test with EKVX NSCLC. Besides, the growth in the test with UO-31 renal is 88.3%; in the test on TK-10 renal it was 120%; in the test on ACHN renal, 103%; in the test on CAKI-1 renal it was -0.06% (active); in the test with A498 renal, 121%; in the test on CCRF-CEM leukemia, 96.3%. Further, in the test with MOLT-4 leukemia, the growth was 80.3%.

Regarding `COc1ccc(OC)c(Nc2nc3nonc3nc2Nc2cccc(Br)c2)c1`, the growth with HCT-15 colon was 13.1%; with HT29 colon, 3.47% (active); in the test with SNB-75 CNS, 3.07% (active); in the test on SNB-19 CNS, 14.6%; in the test with U251 CNS, 3.05% (active); with PC-3 prostate it was 1.15% (active). In addition, the growth was -47.8% (active) in the test on SK-MEL-5 melanoma; 18.7% with UACC-62 melanoma; 4.56% (active) in the test on LOX IMVI melanoma; 30.2% with SK-MEL-28 melanoma; -17.4% (active) in the test with SK-MEL-2 melanoma; 12.4% in the test on SN12C renal. For the same compound, the growth in the test with UO-31 renal was 3.39% (active); with TK-10 renal, 7.4% (active); with ACHN renal, -22.5% (active); in the test with CAKI-1 renal, 0.162% (active); in the test on A498 renal, -39.9% (active); with CCRF-CEM leukemia, 12.4%. Further, the growth in the test with MOLT-4 leukemia is 3.8% (active).

In the case of `O=C(c1ccccc1)c1ccc(Cl)c([N+](=O)[O-])c1`, the growth in the test on HCT-15 colon was 90%; in the test with HT29 colon, 83%; in the test on SNB-75 CNS it was 87.7%; in the test with SNB-19 CNS, 98.5%; with U251 CNS it was 97.1%; in the test with PC-3 prostate, 90.2%. For the same compound, the growth in the test on SK-MEL-5 melanoma is 101%; in the test with UACC-62 melanoma it was 93.2%; in the test with LOX IMVI melanoma, 37.1%; with SK-MEL-28 melanoma it was 96.8%; in the test with SK-MEL-2 melanoma, 95.3%; in the test with SN12C renal, 97%. Also, the growth with UO-31 renal was -87.9% (active); in the test on TK-10 renal, 107%; in the test with ACHN renal, 98.2%; with CAKI-1 renal, -2.29% (active); with A498 renal it was 57.1%; with CCRF-CEM leukemia, 13.5%. The growth with MOLT-4 leukemia was 11.9%.

For `COc1ccc(NC(=O)c2cccc(-c3cc(=O)c4c(O)c(OC)c(OC)cc4o3)c2)cc1`, the growth is 107% in the test on HCT-15 colon; 87.7% with HT29 colon; -5.24% (active) in the test on SNB-75 CNS; 61.6% in the test with SNB-19 CNS; 73.2% with U251 CNS; 86.2% in the test with PC-3 prostate. Moreover, the growth was 91.4% in the test with SK-MEL-5 melanoma; 81.1% in the test on UACC-62 melanoma; 79.7% in the test on LOX IMVI melanoma; 104% with SK-MEL-28 melanoma; 83.4% with SK-MEL-2 melanoma; 84.3% in the test with SN12C renal. In addition, the growth was 93.4% with UO-31 renal; 105% in the test on TK-10 renal; 83.6% in the test on ACHN renal; 93.6% with CAKI-1 renal; 83.8% with A498 renal; 84% in the test on CCRF-CEM leukemia. The growth with MOLT-4 leukemia was 103%.

As for `Fc1ccc(Nc2nc(Nc3ccc(-c4nc5ccccc5[nH]4)cc3)c3cn[nH]c3n2)cc1`, the growth is -41.2% (active) with HCT-15 colon; -8.84% (active) in the test on HT29 colon; 83.3% in the test on SNB-75 CNS; 87.6% in the test with SNB-19 CNS; 33.5% in the test with U251 CNS; 76.6% with PC-3 prostate. Moreover, the growth is 78.8% in the test on SK-MEL-5 melanoma; 84.9% in the test on UACC-62 melanoma; -64.6% (active) with LOX IMVI melanoma; 51.7% in the test with SK-MEL-28 melanoma; 92.8% with SK-MEL-2 melanoma; 72.4% in the test on EKVX NSCLC. Also, the growth is 79.8% in the test with UO-31 renal; 78.9% with ACHN renal; 89.7% with CAKI-1 renal; 101% in the test on A498 renal; 31.9% in the test with CCRF-CEM leukemia; 21.6% in the test on MOLT-4 leukemia.

Regarding `C=C(Cl)COC(=O)C(C)(C)O`, the growth is 102% in the test on HCT-15 colon; 92.8% in the test on HT29 colon; 84.6% in the test with SNB-75 CNS; 105% in the test with SNB-19 CNS; 100% with U251 CNS; 92.8% with PC-3 prostate. The growth was 106% with SK-MEL-5 melanoma; 111% in the test with UACC-62 melanoma; 94.8% in the test with LOX IMVI melanoma; 97.7% with SK-MEL-28 melanoma; 92.9% in the test with SK-MEL-2 melanoma; 107% in the test with SN12C renal. Also, the growth in the test with UO-31 renal was 92.7%; in the test on TK-10 renal it was 89.5%; in the test on ACHN renal it was 105%; in the test with CAKI-1 renal, 94.6%; with A498 renal, 94.1%; in the test on CCRF-CEM leukemia, 92.6%. The growth in the test on MOLT-4 leukemia was 97.1%.
